Source: PubChem BioAssay (NCATS)
Records with an inconclusive call do not appear. Values without a mark were called inactive. Calls of active or inactive are those of the source. Calls follow the shape of the dose curve; as a rule, active = well fitted cell-killing curve with a large enough effect; inconclusive = small, poorly fitted or top-dose-only effect, or effect the other way; inactive = no such curve, though single readings can be large or run the other way.

Tests used:
[1] = Viability qHTS for spleen associated tyrosine kinase inhibitor (SYKi) naive MV4-11 cells (AID 1963823); conditions: MV4-11 AML viability, CellTiter-Glo luminescence, 72 h; series mostly up to 45 µM; also: nearly all actives have a fitted effect of over 40% in size
In short: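 Compounds were dispensed acoustically onto plates, MV4-11 cells (SYKi-naive) added at 500 per well, and plates incubated 72 hr at 37 C. CellTiter-Glo was added and luminescence measured after 10 min.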

[2] = Viability qHTS for spleen associated tyrosine kinase inhibitor (SYKi) drug resistant MV4-11 cells (AID 1963824); conditions: SYKi-resistant MV4-11 viability, CellTiter-Glo, 72 h; series mostly up to 45 µM; also: nearly all actives have a fitted effect of over 35% in size
In short: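 SYK-inhibitor-resistant MV4-11 AML cells were seeded at 500 per well onto compound and cultured 72 hours (37 °C, 5% CO2). CellTiter-Glo was then added, and after 10 min at room temperature, luminescence gave viability.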
Potency is read from the fitted curve at half-maximal effect.

Compound | Potency [1] | Potency [2] | viability (% of control) [1] | viability, % of control [2]
Cc1ccc(Cc2c(C)nc3nc(SCC(=O)NCCN4CCNCC4)nn3c2C)cc1 | inactive | inactive | – | –
C=CC(C)(O)CO[C@@H]1O[C@H](CO)[C@@H](O)[C@H](O)[C@H]1O (stereo partly specified) | inactive | inactive | – | –
NC1(C(=O)NC(CCO)c2ccc(Cl)cc2)CCN(c2ncnc3[nH]ccc23)CC1 (stereo unspecified) | 2.31 µM (active) | 4.11 µM (active) | – | –
Cn1cnc2c(NCc3ccccc3)nc(NCCO)nc21 | inactive | inactive | – | –
CC(C)(C)c1ccc(C(=O)Nc2cn3cc(-n4ccnc4)ccc3n2)cc1 | 1.84 µM (active) | 5.17 µM (active) | – | –
c1ccc2c(-c3cnn4cc(-c5ccc(OCCN6CCOCC6)cc5)cnc34)ccnc2c1 | 1.02 µM (active) | 1.44 µM (active) | – | –
COc1cc(/C=C/C(=O)O[C@@H]2C[C@@](O)(C(=O)O)C[C@@H](O)[C@@H]2O)ccc1O | inactive | inactive | – | –
C[C@@H]1O[C@@H](O[C@@H]2[C@@H](O)[C@H](O[C@@H]3[C@@H](O)[C@@H](O)[C@H](O[C@H]4[C@H](OC(=O)[C@]56CCC(C)(C)C[C@H]5C5=CCC7[C@@]8(C)C[C@H](O)[C@H](O[C@@H]9O[C@H](C(=O)O)[C@@H](O)[C@H](O)[C@H]9O)[C@@](C)(CO)C8[C@H](O)C[C@@]7(C)[C@]5(C)C[C@H]6O)O[C@@H](CO)[C@@H]4O)O[C@H]3C)OC[C@H]2O)[C@H](O)[C@H](O)[C@H]1O (stereo partly specified) | – | – | 90.8% [at 9.25 µM] | 95.2% [at 9.25 µM]
C/C=C(/C)C(=O)O[C@H]1C=C(CO)C(=O)[C@H](OC(=O)/C(C)=C/CO)[C@H]1C(C)C | 2.02 µM (active) | 1.61 µM (active) | – | –
C=C1C[C@]23C[C@@]1(O)CC[C@H]2[C@@]12C=C[C@H](O)[C@@](C)(C(=O)O1)[C@H]2[C@@H]3C(=O)O | inactive | inactive | – | –
Cc1ccc(OCCSc2ncccn2)c(Br)c1 | inactive | inactive | – | –
C[C@@H]1O[C@@H](O[C@H]2[C@@H]3C=CO[C@@H](O[C@@H]4O[C@H](CO)[C@@H](O)[C@H](O)[C@H]4O)[C@@H]3[C@@]3(CO)O[C@@H]23)[C@H](OC(=O)/C=C/c2ccccc2)[C@H](O)[C@H]1O | inactive | inactive | – | –
CCC(O)C(C)C1CCC(C(C)C(=O)O)O1 (stereo unspecified) | inactive | inactive | – | –
O=C1CC[C@@H](C(=O)N2CSC[C@H]2C(=O)O)N1 | inactive | inactive | – | –
Cc1ccc(C)c(NS(=O)(=O)c2cc(C(=O)Nc3ccccc3-c3ccccc3)ccc2C)c1 | 23.1 µM (active) | 16.4 µM (active) | – | –
C[C@@H]1O[C@@H](O[C@H]2[C@H](O[C@H]3[C@H](O[C@H]4CC[C@@]5(C)C(CC[C@]6(C)C5CC=C5[C@@H]7CC(C)(C)C[C@@H](O)[C@]7(C)CC[C@]56C)[C@@]4(C)CO)O[C@H](C(=O)O)[C@@H](O)[C@@H]3O)O[C@H](CO)[C@H](O)[C@@H]2O)[C@H](O)[C@H](O)[C@H]1O (stereo partly specified) | – | – | 74.1% [at 9.25 µM] | 80.3% [at 9.25 µM]
C[C@@H]1O[C@@H](O[C@H]2[C@H](O[C@H]3[C@H](O[C@H]4CC[C@@]5(C)C(CC[C@]6(C)C5CC=C5[C@@H]7CC(C)(C(=O)O)C[C@@H](O)[C@]7(C)CC[C@]56C)[C@@]4(C)CO)O[C@H](C(=O)O)[C@@H](O)[C@@H]3O)O[C@H](CO)[C@H](O)[C@@H]2O)[C@H](O)[C@H](O)[C@H]1O (stereo partly specified) | – | – | 58.7% [at 9.25 µM] | 77.5% [at 9.25 µM]
C=C(C)C(O)COc1ccc(CC(=O)O)cc1 (stereo unspecified) | inactive | inactive | – | –
C[C@@H]1Cc2c([nH]c3ccccc23)[C@@H](c2c(F)cc(/C=C/C(=O)O)cc2F)N1CC(C)(C)F | 23.5 µM (active) | 20.9 µM (active) | – | –
CC(C)C[C@H](NC(=O)[C@@H]1O[C@H]1C(=O)O)C(=O)NCCCCN=C(N)N | inactive | inactive | – | –
C=C(C)C(=O)O[C@H]1C[C@@](C)(O)C(=O)CC(O)/C(C)=C\[C@H]2OC(=O)C(=C)[C@H]12 (stereo partly specified) | 1.61 µM (active) | 2.02 µM (active) | – | –
Cc1cc2c(F)c(Oc3ncnn4cc(OCC(C)OC(=O)C(C)N)c(C)c34)ccc2[nH]1 (stereo unspecified) | 10.3 µM (active) | 8.2 µM (active) | – | –
Cc1noc(C)c1-c1cc(O)cc(C(O)c2ccccc2)c1 (stereo unspecified) | 1.46 µM (active) | 1.46 µM (active) | – | –
